# What was measured:
# Experiment in all cases: DAPPL (digital affinity profiling via proximity ligation, sequencing); 10 mM Tris-HCl pH 7.5, 50 mM NaCl, 1 mM DTT, 4% glycerol, room temperature, 30 min; GST-TFs on glutathione beads, 16-mer random dsDNA library, 0.1% formaldehyde crosslink after washing; high values mean tight binding
# FEV = target: T1, FEV (Homo sapiens, UniProt Q99581 1-238); settings: protein: recombinant; tags: N-terminal GST; dsDNA, one strand shown
# T1 sequence: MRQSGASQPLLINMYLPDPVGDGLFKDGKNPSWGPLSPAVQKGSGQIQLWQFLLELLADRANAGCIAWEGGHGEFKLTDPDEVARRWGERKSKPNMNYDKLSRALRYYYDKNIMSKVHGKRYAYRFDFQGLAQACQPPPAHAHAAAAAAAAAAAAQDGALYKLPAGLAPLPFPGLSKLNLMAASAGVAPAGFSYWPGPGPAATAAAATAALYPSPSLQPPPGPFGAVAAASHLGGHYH
# Outline: (§1)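 Human transcription factors were made in yeast as GST fusions, captured on glutathione beads and barcoded with DNA. With a tag-only sample included, the pool was incubated with 200 nmole of a random double-stranded 16-mer DNA library in Tris/NaCl/DTT/glycerol buffer at room temperature for 30 min, then crosslinked with 0.1% formaldehyde after washing, ligated by proximity, amplified and sequenced. For binding signal, each hexamer's read frequency for a factor is divided by its frequency for the tag-only sample.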
# ETV5 = ETV5 (Homo sapiens, UniProt P41161 1-510); settings: protein: recombinant; tags: N-terminal GST; dsDNA, one strand shown
# Sequence of ETV5 (P41161 whole entry): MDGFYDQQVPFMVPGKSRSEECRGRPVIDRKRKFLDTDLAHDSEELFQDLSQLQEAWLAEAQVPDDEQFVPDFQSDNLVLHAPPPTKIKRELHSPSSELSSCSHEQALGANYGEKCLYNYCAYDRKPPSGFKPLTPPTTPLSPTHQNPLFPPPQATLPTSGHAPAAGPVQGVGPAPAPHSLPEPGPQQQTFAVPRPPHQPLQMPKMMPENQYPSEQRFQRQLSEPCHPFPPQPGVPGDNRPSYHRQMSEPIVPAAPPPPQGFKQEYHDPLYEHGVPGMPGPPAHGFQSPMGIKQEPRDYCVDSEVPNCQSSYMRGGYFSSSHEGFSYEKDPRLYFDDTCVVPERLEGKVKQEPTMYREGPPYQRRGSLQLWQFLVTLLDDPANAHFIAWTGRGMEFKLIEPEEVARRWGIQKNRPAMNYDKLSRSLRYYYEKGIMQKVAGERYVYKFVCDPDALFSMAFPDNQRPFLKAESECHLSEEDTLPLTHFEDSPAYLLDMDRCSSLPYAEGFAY
# Outline: as §1
# HSF1 = HSF1 (Homo sapiens, UniProt Q00613 1-529); settings: protein: recombinant; tags: N-terminal GST; chain copies: 3; dsDNA, one strand shown
# Sequence of HSF1 (Q00613 whole entry): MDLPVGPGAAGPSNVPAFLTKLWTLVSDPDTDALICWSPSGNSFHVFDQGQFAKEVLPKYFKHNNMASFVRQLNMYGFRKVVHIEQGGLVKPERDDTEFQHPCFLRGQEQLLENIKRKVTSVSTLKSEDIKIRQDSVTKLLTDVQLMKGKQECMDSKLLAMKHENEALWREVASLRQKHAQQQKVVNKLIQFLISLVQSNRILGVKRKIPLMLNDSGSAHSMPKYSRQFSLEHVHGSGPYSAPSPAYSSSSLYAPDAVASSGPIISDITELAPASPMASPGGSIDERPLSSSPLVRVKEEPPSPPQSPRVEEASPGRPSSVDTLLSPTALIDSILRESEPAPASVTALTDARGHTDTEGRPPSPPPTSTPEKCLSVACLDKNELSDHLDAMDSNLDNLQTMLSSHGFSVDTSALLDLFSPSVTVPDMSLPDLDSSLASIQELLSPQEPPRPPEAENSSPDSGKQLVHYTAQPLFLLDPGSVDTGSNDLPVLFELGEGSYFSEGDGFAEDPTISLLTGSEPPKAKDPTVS
# Outline: as §1
# SPIC = target: T2, SPIC (Homo sapiens, UniProt Q8N5J4 1-248); settings: protein: recombinant; tags: N-terminal GST; dsDNA, one strand shown
# T2 sequence: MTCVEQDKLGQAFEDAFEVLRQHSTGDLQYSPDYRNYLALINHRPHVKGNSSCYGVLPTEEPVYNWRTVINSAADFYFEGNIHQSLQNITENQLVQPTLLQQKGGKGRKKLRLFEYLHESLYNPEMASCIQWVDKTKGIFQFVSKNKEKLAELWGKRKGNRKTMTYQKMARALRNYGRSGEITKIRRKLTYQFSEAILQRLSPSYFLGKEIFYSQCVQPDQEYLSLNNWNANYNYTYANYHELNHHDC
# Outline: as §1
# ELF4 = ELF4 (Homo sapiens, UniProt Q99607 1-663); settings: protein: recombinant; tags: N-terminal GST; dsDNA, one strand shown
# Sequence of ELF4 (Q99607 whole entry): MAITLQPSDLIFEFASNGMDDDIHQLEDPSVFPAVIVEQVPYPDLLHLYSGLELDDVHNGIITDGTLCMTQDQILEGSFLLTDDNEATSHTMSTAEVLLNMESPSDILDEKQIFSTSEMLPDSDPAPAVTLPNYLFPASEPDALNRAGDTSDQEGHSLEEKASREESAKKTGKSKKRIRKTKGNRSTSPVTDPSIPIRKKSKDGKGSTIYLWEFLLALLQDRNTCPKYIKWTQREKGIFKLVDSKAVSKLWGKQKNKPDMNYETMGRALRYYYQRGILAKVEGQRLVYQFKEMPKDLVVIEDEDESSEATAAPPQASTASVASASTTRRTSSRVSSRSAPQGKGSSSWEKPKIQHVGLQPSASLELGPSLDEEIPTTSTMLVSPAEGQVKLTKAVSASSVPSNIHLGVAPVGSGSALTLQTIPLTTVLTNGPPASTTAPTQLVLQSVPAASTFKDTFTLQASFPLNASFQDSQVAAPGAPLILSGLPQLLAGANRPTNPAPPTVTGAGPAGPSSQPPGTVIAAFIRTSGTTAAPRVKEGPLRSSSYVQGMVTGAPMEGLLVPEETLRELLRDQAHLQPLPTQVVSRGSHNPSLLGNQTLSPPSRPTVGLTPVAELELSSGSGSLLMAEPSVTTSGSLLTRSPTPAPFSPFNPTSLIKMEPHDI
# Outline: as §1
# ELK4 = target: T3, ELK4 (Homo sapiens, UniProt P28324-2 1-405); settings: protein: recombinant; tags: N-terminal GST; dsDNA, one strand shown
# T3 sequence: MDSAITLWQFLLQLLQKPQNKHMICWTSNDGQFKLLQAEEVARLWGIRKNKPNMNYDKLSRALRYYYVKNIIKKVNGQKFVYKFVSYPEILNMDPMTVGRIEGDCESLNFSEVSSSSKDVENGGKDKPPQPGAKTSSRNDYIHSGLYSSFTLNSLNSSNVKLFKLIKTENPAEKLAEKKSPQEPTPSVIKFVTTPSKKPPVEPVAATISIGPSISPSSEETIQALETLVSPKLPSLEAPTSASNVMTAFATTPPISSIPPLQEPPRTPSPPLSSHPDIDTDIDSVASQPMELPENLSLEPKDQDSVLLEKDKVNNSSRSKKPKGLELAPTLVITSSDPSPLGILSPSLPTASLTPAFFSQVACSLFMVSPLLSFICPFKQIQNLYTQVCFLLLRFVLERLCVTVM
# Outline: as §1
# ETV2 = target: T4, ETV2 (Homo sapiens, UniProt O00321 1-342); settings: protein: recombinant; tags: N-terminal GST; dsDNA, one strand shown
# T4 sequence: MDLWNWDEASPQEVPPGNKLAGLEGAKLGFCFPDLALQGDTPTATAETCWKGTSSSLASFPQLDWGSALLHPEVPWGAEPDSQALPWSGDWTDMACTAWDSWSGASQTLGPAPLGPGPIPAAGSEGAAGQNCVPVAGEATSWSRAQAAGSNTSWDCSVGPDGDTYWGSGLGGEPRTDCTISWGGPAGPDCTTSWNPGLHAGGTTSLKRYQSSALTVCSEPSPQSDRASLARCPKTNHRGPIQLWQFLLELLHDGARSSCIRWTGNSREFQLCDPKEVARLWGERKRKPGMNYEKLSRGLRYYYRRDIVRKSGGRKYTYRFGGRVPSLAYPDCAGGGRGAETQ
# Outline: as §1
# ELF3 = target: T5, ELF3 (Homo sapiens, UniProt P78545 1-371); settings: protein: recombinant; tags: N-terminal GST; dsDNA, one strand shown
# T5 sequence: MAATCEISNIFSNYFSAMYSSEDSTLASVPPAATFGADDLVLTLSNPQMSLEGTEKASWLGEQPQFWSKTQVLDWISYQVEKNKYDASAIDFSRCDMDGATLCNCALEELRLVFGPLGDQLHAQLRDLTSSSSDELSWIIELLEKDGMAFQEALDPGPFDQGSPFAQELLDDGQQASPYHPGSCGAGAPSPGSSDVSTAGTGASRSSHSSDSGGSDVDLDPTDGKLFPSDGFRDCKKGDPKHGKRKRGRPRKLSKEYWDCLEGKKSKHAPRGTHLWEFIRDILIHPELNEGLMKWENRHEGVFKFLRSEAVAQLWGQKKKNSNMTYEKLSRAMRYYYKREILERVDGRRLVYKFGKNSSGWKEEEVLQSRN
# Outline: as §1
# CRX = CRX (Homo sapiens, UniProt O43186 1-299); settings: protein: recombinant; tags: N-terminal GST; dsDNA, one strand shown
# Sequence of CRX (O43186 whole entry): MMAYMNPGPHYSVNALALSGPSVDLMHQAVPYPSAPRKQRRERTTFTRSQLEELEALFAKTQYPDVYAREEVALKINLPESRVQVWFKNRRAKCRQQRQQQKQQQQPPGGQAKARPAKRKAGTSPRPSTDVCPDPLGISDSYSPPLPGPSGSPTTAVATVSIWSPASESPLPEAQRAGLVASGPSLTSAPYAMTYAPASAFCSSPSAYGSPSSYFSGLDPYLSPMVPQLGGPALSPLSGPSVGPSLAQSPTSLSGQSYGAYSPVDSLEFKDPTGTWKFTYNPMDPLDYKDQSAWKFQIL
# Outline: as §1
# ETV1 = ETV1 (Homo sapiens, UniProt P50549 1-477); settings: protein: recombinant; tags: N-terminal GST; dsDNA, one strand shown
# Sequence of ETV1 (P50549 whole entry): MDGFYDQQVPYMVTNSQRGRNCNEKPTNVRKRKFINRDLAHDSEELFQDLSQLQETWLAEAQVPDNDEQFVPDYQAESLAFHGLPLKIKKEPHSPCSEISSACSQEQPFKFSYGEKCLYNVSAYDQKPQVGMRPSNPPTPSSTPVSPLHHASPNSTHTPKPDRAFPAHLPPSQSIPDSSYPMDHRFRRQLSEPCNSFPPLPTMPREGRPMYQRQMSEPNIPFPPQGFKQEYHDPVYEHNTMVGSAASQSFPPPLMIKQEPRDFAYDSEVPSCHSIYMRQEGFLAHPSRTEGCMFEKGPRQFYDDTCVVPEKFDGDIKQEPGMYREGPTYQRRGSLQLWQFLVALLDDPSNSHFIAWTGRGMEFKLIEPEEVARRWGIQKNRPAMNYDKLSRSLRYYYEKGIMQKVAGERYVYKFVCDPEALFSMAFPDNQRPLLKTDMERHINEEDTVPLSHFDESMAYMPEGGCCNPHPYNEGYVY
# Outline: as §1
# ERF = target: T6, ERF (Homo sapiens, UniProt P50548 1-548); settings: protein: recombinant; tags: N-terminal GST; dsDNA, one strand shown
# T6 sequence: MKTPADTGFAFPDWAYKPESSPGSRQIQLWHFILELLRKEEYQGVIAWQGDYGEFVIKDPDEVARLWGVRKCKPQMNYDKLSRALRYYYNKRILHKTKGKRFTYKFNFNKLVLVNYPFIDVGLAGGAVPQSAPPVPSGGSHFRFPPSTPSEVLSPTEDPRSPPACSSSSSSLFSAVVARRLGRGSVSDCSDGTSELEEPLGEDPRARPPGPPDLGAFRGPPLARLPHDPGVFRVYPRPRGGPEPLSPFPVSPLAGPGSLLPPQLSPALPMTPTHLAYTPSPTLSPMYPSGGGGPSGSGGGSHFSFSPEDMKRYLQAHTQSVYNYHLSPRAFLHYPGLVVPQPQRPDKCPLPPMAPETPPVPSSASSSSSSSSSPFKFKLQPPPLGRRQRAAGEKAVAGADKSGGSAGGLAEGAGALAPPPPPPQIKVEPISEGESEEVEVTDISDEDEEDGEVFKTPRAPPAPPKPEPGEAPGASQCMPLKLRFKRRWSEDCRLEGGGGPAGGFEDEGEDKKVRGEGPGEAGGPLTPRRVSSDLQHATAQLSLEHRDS
# Outline: as §1
# ETV3L = target: T7, ETV3L (Homo sapiens, UniProt Q6ZN32 1-361); settings: protein: recombinant; tags: N-terminal GST; dsDNA, one strand shown
# T7 sequence: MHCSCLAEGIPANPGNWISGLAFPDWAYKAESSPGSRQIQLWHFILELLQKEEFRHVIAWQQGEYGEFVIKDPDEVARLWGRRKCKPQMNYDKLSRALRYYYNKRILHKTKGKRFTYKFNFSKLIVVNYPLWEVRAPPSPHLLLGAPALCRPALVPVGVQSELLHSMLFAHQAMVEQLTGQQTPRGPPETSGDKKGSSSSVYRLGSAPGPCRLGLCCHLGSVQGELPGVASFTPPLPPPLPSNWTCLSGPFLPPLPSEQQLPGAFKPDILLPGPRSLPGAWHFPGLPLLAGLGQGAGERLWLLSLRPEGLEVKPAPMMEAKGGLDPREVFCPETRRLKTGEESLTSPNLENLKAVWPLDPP
# Outline: as §1
# ETS2 = target: T8, ETS2 (Homo sapiens, UniProt P15036 1-469); settings: protein: recombinant; tags: N-terminal GST; dsDNA, one strand shown
# T8 sequence: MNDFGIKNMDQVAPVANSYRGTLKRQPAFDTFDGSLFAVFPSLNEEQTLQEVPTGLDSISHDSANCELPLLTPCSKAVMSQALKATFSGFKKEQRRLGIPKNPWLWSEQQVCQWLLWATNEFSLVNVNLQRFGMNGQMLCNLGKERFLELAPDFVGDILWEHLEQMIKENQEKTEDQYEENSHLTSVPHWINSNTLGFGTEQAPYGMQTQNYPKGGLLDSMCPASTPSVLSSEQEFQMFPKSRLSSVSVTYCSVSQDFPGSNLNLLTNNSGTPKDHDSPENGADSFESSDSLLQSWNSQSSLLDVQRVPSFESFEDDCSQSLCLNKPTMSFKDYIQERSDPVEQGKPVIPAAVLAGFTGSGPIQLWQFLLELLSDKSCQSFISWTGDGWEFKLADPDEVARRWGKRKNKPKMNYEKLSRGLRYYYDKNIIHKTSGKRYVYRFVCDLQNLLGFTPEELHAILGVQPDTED
# Outline: as §1
# SPDEF = target: T9, SPDEF (Homo sapiens, UniProt O95238 1-335); settings: protein: recombinant; tags: N-terminal GST; dsDNA, one strand shown
# T9 sequence: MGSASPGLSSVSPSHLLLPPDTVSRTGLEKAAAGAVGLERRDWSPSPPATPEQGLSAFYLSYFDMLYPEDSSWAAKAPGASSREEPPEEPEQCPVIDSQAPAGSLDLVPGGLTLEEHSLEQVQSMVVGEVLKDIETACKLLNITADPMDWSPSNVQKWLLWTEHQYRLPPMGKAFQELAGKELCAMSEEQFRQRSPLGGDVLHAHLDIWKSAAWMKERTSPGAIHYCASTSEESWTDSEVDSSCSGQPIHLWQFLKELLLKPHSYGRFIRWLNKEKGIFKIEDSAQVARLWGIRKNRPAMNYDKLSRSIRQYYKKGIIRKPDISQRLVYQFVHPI
# Outline: as §1
# ETV7 = target: T10, ETV7 (Homo sapiens, UniProt Q9Y603 1-341); settings: protein: recombinant; tags: N-terminal GST; dsDNA, one strand shown
# T10 sequence: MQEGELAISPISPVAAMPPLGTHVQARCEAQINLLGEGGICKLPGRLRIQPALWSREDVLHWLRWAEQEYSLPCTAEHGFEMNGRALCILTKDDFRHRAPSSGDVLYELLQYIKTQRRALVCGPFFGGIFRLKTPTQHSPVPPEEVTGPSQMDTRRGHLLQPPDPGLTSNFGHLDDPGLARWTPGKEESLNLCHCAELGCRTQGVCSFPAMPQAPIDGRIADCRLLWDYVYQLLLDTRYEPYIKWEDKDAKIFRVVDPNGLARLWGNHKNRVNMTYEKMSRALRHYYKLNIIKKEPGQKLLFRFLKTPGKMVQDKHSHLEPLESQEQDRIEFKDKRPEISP
# Outline: as §1
# ELF5 = target: T11, ELF5 (Homo sapiens, UniProt Q9UKW6-2 1-255); settings: protein: recombinant; tags: N-terminal GST; dsDNA, one strand shown
# T11 sequence: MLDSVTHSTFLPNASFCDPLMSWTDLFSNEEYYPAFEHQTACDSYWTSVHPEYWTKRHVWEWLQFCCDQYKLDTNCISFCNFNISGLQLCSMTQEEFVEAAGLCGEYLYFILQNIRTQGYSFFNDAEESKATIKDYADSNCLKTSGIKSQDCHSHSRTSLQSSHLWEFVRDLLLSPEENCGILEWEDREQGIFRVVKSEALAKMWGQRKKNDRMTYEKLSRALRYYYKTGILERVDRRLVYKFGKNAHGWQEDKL
# Outline: as §1
# ETV3 = target: T12, ETV3 (Homo sapiens, UniProt P41162-2 1-143); settings: protein: recombinant; tags: N-terminal GST; dsDNA, one strand shown
# T12 sequence: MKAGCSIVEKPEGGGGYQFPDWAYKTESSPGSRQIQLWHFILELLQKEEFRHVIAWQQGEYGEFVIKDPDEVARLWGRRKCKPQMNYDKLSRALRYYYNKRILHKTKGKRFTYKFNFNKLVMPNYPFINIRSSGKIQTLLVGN
# Outline: as §1
# ETV6 = ETV6 (Homo sapiens, UniProt P41212 1-452); settings: protein: recombinant; tags: N-terminal GST; dsDNA, one strand shown
# Sequence of ETV6 (P41212 whole entry): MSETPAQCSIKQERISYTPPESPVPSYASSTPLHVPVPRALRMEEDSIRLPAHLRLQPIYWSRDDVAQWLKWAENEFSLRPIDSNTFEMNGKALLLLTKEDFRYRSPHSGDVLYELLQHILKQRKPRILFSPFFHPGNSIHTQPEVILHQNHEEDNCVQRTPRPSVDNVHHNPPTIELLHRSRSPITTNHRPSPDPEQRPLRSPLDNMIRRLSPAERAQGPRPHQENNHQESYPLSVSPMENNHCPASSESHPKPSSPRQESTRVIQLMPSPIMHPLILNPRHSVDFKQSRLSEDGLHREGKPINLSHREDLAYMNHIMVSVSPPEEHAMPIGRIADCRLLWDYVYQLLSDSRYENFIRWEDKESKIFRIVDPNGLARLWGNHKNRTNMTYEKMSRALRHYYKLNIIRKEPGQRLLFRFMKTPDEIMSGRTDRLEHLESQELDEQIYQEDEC
# Outline: as §1
sequence,measurement,setting,value
TGAACA,binding signal,FEV,"1.21 fold enrichment (6-mer frequency, TF over GST control)"
same,binding signal,ETV5,"1.2 fold enrichment (6-mer frequency, TF over GST control)"
same,binding signal,HSF1,"1.18 fold enrichment (6-mer frequency, TF over GST control)"
same,binding signal,SPIC,"1.29 fold enrichment (6-mer frequency, TF over GST control)"
same,binding signal,ELF4,"1.24 fold enrichment (6-mer frequency, TF over GST control)"
same,binding signal,ELK4,"1.4 fold enrichment (6-mer frequency, TF over GST control)"
same,binding signal,ETV2,"1.27 fold enrichment (6-mer frequency, TF over GST control)"
same,binding signal,ELF3,"1.3 fold enrichment (6-mer frequency, TF over GST control)"
same,binding signal,CRX,"1.06 fold enrichment (6-mer frequency, TF over GST control)"
same,binding signal,ETV1,"1.27 fold enrichment (6-mer frequency, TF over GST control)"
same,binding signal,ERF,"1.27 fold enrichment (6-mer frequency, TF over GST control)"
same,binding signal,ETV3L,"1.31 fold enrichment (6-mer frequency, TF over GST control)"
same,binding signal,ETS2,"1.18 fold enrichment (6-mer frequency, TF over GST control)"
same,binding signal,SPDEF,"1.22 fold enrichment (6-mer frequency, TF over GST control)"
same,binding signal,ETV7,"1.21 fold enrichment (6-mer frequency, TF over GST control)"
same,binding signal,ELF5,"1.26 fold enrichment (6-mer frequency, TF over GST control)"
same,binding signal,ETV3,"1.25 fold enrichment (6-mer frequency, TF over GST control)"
same,binding signal,ETV6,"1.21 fold enrichment (6-mer frequency, TF over GST control)"

# From publication PMC7862700, “An all-to-all approach to the identification of sequence-specific readers for epigenetic DNA modifications on cytosine”
